# Compounds without any hit were thinned out: in the full panel of roughly 83,000, 20% have a hit.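 Activity criterion: percent growth below 10, measured after cells in 96-well plates were exposed to a single compound concentration for 48 hours.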 A number with no mark means an inactive call. Activity calls are given as the source filed them.
# Legend:
# Assay in all cases: NCI-60 one-dose screen, 48 h (100 = growth as untreated, 0 = no growth, -100 = all killed)
# [1] = tested on: NCI-H23 lung; details: 10 µM unless noted
# [2] = tested on: NCI-H226 lung; details: 10 µM unless noted
# [3] = tested on: NCI-H322M lung; details: 10 µM unless noted
# [4] = tested on: NCI-H460 lung; details: 10 µM unless noted
# [5] = tested on: HOP-92 NSCLC; details: 10 µM
# [6] = tested on: NCI-H522 lung; details: 10 µM
# [7] = tested on: A549/ATCC NSCLC; details: 10 µM unless noted
# [8] = tested on: 786-0 renal; details: 10 µM unless noted
# [9] = tested on: COLO 205 colon; details: 10 µM unless noted
# [10] = tested on: DU-145 prostate; details: 10 µM unless noted
# [11] = tested on: K-562 leukemia; details: 10 µM unless noted
# [12] = tested on: MALME-3M melanoma; details: 10 µM unless noted
# [13] = tested on: MDA-MB-231 breast; details: 10 µM unless noted
# [14] = tested on: RXF 393 renal; details: 10 µM unless noted
# [15] = tested on: SF-268 CNS; details: 10 µM unless noted
# [16] = tested on: SF-295 CNS; details: 10 µM unless noted
# [17] = tested on: SF-539 CNS; details: 10 µM unless noted
# [18] = tested on: UACC-257 melanoma; details: 10 µM unless noted
# [19] = tested on: M14 melanoma; details: 10 µM unless noted
Compound,growth [1],growth [2],growth [3],growth [4],growth [5],growth [6],growth [7],growth [8],growth [9],growth [10],growth [11],growth [12],growth [13],growth [14],growth [15],growth [16],growth [17],growth [18] [%],growth [19]
CCOC(=O)NC1=NCC(C)(C)S1,102%,97.2%,101%,101%,111%,87.3%,100%,104%,117%,107%,88.4%,103%,101%,111%,97.8%,98.7%,110%,103,–
CC(=O)OC1/C=C\CC/C=C\C1 (stereo not drawn),121%,102%,102%,102%,92.8%,102%,100%,102%,121%,113%,110%,108%,111%,110%,107%,97.3%,93.1%,108,104%
COC(=O)/C(Br)=C/c1c[nH]c2ccc(Br)cc12,98.9%,90.9%,100%,112%,41.6%,63.9%,89.9%,55%,95.8%,104%,74.7%,95.2%,80.9%,32.6%,97.7%,64%,95%,88,–
CC1C(=O)CCCC1=O,113%,121%,99.4%,120%,106%,90.9%,102%,103%,114%,124%,103%,98.4%,101%,134%,112%,104%,98.9%,108,111%
c1ccc(Nc2ccccn2)cc1,103%,130%,106%,115%,97.9%,91.7%,98.9%,95.1%,99.8%,111%,89.5%,103%,96.6%,113%,115%,102%,99.5%,104,107%
O=C(N/N=C/c1ccccc1Cl)c1cccc2ccccc12,97.9%,99.7%,108%,98.9%,94.8%,84.5%,97.5%,105%,114%,115%,93.7%,97.9%,105%,110%,104%,99.7%,108%,111,106%
CCN(CC)CCCNc1c2ccc(Cl)cc2nc2ccc(OC)cc12,-34.9% (active),-6.37% (active),-18.9% (active),1.68% (active),-27.8% (active),-52% (active),-32.4% (active),9.99% (active),-72.3% (active),5.08% (active),-21.9% (active),-59.7% (active),-39.5% (active),-57.9% (active),-10.1% (active),-21.7% (active),-65.7% (active),33.4,-79% (active)
Cc1ccnc2c(NC(C)CCCN)cc(O)c(O)c12 (stereo not drawn),40.4%,111%,75.3%,115%,47.6%,12.6%,94.7%,95.1%,77.8%,80.3%,80.3%,123%,75.2%,96.2%,108%,104%,79.8%,97.2,–
CC(=O)Nc1nc(C)c(C(=O)NNC(=O)Nc2ccccc2)s1,102%,7.19% (active),120%,108%,60.6%,64.5%,99.1%,110%,105%,101%,114%,126%,89.6%,121%,99.8%,116%,99.4%,116,107%
NNC(=O)CNc1ccc2ccccc2c1,101%,109%,115%,113%,70.4%,98.5%,115%,105%,109%,95.8%,86.8%,98.9%,104%,-7.3% (active),120%,118%,95.4%,105,-100% (active)
CCCCCCCCCCCCCCCC[n+]1cccc(C#N)c1,76.8%,80.2%,82.8%,71.6%,48.7%,54.7%,87.7%,70.3%,31.9%,68.2%,6.02% (active),92%,69.7%,17.4%,53.3%,91.5%,25.5%,103,62%
C=C(NC(=O)[C@H](C(C)C)N(C)c1cccc2[nH]ccc12)C(=O)OC,99.8%,97.5%,100%,103%,99.5%,87.3%,96.5%,95.9%,132%,100%,89.4%,92.8%,109%,106%,101%,101%,117%,96.9,–
Cc1nc2c(nnn2-c2ccccc2)c2nc(-c3ccc(Cl)cc3)oc(=O)c12,116%,92.8%,103%,115%,117%,99.7%,111%,105%,120%,119%,112%,101%,119%,104%,103%,102%,96.8%,117,108%
CC1(C)C(O)NC(Cl)=C(C#N)C1(C#N)C#N (stereo not drawn),92.2%,135%,130%,113%,141%,91.5%,103%,95.6%,118%,110%,94.4%,136%,111%,7.52% (active),123%,174%,95.9%,109,110%
Oc1ccccc1/C=N/N=C/c1c(O)ccc2ccccc12,82%,90.8%,107%,88%,66.9%,84%,95.6%,107%,104%,96.9%,78.5%,91.3%,69.9%,109%,92.5%,98.1%,96.9%,98.2,80%
COc1cc(NC(C)CCCN)c2nc(C)ccc2c1OC (stereo not drawn),90.9%,102%,96.9%,109%,55.5%,101%,147%,98.3%,60.5%,87.2%,78.9%,69.9%,75.6%,186%,109%,118%,93.6%,124,–
CCCCCCCCCC[N+](C)(C)C,28.8%,45%,75.6%,13%,-24.5% (active),18.1%,34.3%,8.96% (active),-49.9% (active),34%,22.3%,24.8%,14.3%,-42.3% (active),13.2%,36.1%,1.4% (active),66.3,6.8% (active)

# — PubChem BioAssay (NCI)
